Measured values reported in the supplement of paper PMC10849652.
Targets with a hit are over-represented here; the source holds about 8,800 in all. About 0.5% of all pairs of compound and target were hits.

What was measured:
Assay in all cases: log2 fold change, soluble protein after heating vs DMSO (PISA); higher = thermal stabilisation; K562 lysate, 10 uM; active = over 0.2 and 3.5 SD of the protein, either way, in both replicates (recomputed)
[1] = compound: C=CC(=O)N1CCC[C@@H](n2nc(-c3ccc(Oc4ccccc4)cc3)c3c(N)ncnc32)C1 [ibrutinib]
How it was run: (§1)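 Log-two fold change in thermal stability relative to solvent controls is reported from duplicates. For each sample, crude K562 extract from dounce-homogenised pellets in PBS pH 7.4 with 1 mM MgCl2, at 1 mg/mL protein, was treated with 10 μM compound for 30 min. Aliquots heated for 3 min across 48°C-58°C were pooled, brought to 0.5% NP-40 at 4°C and cleared at 21,000xg for 90 min. The supernatant was quantified by TMTpro 16plex LC-MS/MS with channel sums equalised.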

[2] = compound: CC(=O)c1cnc2ccc(-c3cc(Cl)c(O)c(Cl)c3)nc2c1N[C@H]1CC[C@H](CN(C)C)CC1
How it was run: as §1

[3] = compound: CC(C)(C)Cn1c(N)nc2ccc(-c3[nH]c(C(C)(C)C)nc3-c3ccc(F)cc3)nc21 [ralimetinib]
How it was run: as §1

[4] = compound: CC(C)(O)CC(=O)NCCn1ccc2ncnc(Nc3ccc(Oc4cccc(C(F)(F)F)c4)c(Cl)c3)c21
How it was run: as §1

[5] = compound: CC(C)C1=C2N=C(C=C(N2N=C1)NCC3=CC=CC=C3)NCCCCCCN
How it was run: as §1

[6] = compound: CC1=C(C(CC(=O)N1)C2=CC=C(C=C2)C(F)(F)F)C(=O)NC3=C(C=C4C(=C3)C=NN4)F
How it was run: as §1

[7] = compound: CC1=C(C2=C(C=C1)C(=O)C3=CC=CC=C3N2CCCN)C
How it was run: as §1

[8] = compound: CC1=C(C=C(C=C1)NC(=O)C2=CC(=CC=C2)C(C)(C)C#N)NC3=CC4=C(C=C3)N=CN(C4=O)C
How it was run: as §1

[9] = compound: CC1=C(C=C(C=C1)NC(=O)C2=CC(=CC=C2)N(C)C)NC(=O)C3=CC=C(C=C3)O
How it was run: as §1

[10] = compound: CC1=CC=C(C=C1)SC2=C3C=C(SC3=CN=C2)C(=O)N
How it was run: as §1

Measured: log2 fold change

NOA1 (UniProt Q8NC60)
inactive: [1] -0.024 | [2] -0.025 | [3] 0.002 | [4] 0.034 | [5] 0.005 | [6] -0.064 | [7] -0.02 | [8] 0.002 | [9] -0.001 | [10] 0.02

PANK4 (UniProt Q9NVE7)
inactive: [1] 0.039 | [2] 0.001 | [3] 0.023 | [4] -0.008 | [5] 0.036 | [6] -0.01 | [7] -0.024 | [8] -0.001 | [9] -0.005 | [10] -0.005

NMRAL1 (UniProt Q9HBL8)
inactive: [1] 0.122 | [2] 0.021 | [3] 0.06 | [4] 0.012 | [5] -0.03 | [6] 0.047 | [7] -0.048 | [8] -0.01 | [9] -0.016 | [10] 0

NAA35 (UniProt Q5VZE5)
Chain of UniProt Q5VZE5 (Q5VZE5 whole entry, looked up): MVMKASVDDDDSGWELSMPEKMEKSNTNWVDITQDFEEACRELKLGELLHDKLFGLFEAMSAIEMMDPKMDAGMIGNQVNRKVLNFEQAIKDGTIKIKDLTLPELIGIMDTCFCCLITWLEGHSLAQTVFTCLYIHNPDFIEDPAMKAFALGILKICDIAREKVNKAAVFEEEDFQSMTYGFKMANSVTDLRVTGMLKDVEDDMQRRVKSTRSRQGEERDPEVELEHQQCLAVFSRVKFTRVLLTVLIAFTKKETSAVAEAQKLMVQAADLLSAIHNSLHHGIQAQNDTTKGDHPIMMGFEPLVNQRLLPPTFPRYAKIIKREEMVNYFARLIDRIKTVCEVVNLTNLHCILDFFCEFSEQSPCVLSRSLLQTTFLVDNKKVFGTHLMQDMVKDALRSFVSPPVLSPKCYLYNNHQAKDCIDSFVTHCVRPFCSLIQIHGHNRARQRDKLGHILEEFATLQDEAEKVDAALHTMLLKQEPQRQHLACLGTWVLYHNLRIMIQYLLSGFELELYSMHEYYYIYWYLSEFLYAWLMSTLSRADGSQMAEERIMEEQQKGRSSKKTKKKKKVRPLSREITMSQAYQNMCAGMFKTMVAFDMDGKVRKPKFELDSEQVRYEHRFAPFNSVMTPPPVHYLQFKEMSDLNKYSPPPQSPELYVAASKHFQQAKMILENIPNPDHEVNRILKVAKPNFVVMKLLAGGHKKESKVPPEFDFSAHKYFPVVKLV
inactive: [1] -0.005 | [2] -0.017 | [3] 0.006 | [4] 0.042 | [5] -0.01 | [6] -0.008 | [7] -0.004 | [8] -0.006 | [9] 0.017 | [10] -0.02

PARP14 (UniProt Q460N5)
Chain of UniProt Q460N5 (Q460N5 whole entry, looked up): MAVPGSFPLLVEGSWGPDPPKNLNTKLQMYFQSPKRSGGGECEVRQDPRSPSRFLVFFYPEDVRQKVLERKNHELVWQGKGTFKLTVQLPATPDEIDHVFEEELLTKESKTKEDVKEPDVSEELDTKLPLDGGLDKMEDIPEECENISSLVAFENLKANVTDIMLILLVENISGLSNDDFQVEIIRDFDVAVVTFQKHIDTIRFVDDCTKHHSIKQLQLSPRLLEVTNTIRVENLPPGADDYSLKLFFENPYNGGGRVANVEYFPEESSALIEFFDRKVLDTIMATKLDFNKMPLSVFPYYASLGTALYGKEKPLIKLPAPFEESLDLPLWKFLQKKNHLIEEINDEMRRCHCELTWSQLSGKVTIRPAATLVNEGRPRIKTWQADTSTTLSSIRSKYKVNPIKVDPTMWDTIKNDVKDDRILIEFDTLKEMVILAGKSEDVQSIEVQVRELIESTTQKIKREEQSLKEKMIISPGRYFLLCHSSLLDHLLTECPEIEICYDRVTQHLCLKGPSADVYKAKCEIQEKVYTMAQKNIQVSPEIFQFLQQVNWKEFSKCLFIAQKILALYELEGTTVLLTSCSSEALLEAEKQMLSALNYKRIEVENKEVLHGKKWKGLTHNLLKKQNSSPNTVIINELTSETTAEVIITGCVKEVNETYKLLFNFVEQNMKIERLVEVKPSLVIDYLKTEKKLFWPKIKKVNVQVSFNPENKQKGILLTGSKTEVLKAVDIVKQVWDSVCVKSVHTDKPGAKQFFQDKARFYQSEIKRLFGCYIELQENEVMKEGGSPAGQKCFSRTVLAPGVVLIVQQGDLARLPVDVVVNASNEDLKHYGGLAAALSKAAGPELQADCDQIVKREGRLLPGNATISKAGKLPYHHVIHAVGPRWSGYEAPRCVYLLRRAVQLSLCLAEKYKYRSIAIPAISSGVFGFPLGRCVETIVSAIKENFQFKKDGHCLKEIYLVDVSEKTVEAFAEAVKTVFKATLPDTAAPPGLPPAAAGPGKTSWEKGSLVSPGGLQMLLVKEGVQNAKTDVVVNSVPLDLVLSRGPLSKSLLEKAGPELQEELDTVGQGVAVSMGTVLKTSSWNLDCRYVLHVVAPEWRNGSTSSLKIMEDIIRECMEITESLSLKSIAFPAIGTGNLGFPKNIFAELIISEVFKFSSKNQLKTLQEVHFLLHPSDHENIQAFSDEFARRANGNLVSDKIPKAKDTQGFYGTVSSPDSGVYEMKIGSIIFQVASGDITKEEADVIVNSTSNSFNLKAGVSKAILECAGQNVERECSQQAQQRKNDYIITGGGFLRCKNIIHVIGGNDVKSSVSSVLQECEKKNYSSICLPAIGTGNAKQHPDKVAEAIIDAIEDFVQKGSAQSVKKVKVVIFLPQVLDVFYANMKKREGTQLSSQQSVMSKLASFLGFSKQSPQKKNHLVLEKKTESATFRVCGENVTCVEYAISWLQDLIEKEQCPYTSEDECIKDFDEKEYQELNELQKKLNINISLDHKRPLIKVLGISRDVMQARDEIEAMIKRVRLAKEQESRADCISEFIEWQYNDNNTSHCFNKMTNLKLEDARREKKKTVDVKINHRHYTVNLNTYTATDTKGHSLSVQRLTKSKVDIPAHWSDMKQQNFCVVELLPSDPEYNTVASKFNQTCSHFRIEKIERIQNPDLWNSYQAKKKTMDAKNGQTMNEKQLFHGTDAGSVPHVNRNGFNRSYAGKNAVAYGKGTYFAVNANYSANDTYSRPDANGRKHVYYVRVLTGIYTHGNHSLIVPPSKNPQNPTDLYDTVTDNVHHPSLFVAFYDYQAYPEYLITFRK
inactive: [1] 0.029 | [2] -0.051 | [3] -0.03 | [4] 0.015 | [5] 0.074 | [6] 0.049 | [7] 0.011 | [8] -0.007 | [9] 0.002 | [10] -0.135

NBN (UniProt O60934)
inactive: [1] 0.016 | [2] -0.003 | [3] 0.014 | [4] 0.01 | [5] -0.016 | [6] -0.007 | [7] -0.015 | [8] -0.021 | [9] 0.022 | [10] -0.016

NIPSNAP3A (UniProt Q9UFN0)
inactive: [1] -0.013 | [2] -0.014 | [3] -0.016 | [4] -0.049 | [5] 0.029 | [6] 0.023 | [7] -0.021 | [8] 0.004 | [9] 0.022 | [10] -0.056

MTFP1 (UniProt Q9UDX5)
Chain of UniProt Q9UDX5 (Q9UDX5 whole entry, looked up): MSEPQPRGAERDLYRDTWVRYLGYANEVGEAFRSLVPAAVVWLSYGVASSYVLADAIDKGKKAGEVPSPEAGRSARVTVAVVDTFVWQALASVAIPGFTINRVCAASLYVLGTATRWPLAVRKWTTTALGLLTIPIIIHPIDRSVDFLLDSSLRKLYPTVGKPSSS
inactive: [1] 0.097 | [2] -0.065 | [3] -0.017 | [4] 0.079 | [5] -0.058 | [6] 0.018 | [7] 0.009 | [8] -0.011 | [9] -0.048 | [10] -0.001

NCAPH2 (UniProt Q6IBW4)
inactive: [1] -0.033 | [2] -0.01 | [3] 0.066 | [4] -0.091 | [5] 0.028 | [6] -0.017 | [7] 0 | [8] 0.01 | [9] 0.055 | [10] 0.011

NUMBL (UniProt Q9Y6R0)
inactive: [1] 0.047 | [2] -0.023 | [3] -0.009 | [4] 0.028 | [5] 0.07 | [6] 0.071 | [7] -0.081 | [8] 0.076 | [9] 0.058 | [10] -0.008

NR3C1 isoform 3 (UniProt P04150)
inactive: [1] -0.168 | [2] -0.019 | [3] -0.076 | [4] 0.04 | [5] 0.008 | [6] -0.031 | [7] 0.104 | [8] 0.024 | [9] -0.033 | [10] 0.055

NIT2 (UniProt Q9NQR4)
Chain of UniProt Q9NQR4 (Q9NQR4 whole entry, looked up): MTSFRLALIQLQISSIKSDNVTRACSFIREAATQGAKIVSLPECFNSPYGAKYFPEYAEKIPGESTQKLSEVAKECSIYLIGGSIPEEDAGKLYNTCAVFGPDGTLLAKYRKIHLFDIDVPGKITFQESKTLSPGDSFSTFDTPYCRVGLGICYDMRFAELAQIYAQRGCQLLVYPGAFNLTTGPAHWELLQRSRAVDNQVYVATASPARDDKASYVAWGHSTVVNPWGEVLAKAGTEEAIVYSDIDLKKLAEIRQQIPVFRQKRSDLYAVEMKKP
inactive: [1] 0.026 | [2] 0.014 | [3] -0.038 | [4] -0.041 | [5] 0.014 | [6] 0.017 | [7] 0.014 | [8] 0.017 | [9] 0.019 | [10] 0

NEDD8 (UniProt Q15843)
inactive: [1] 0.059 | [2] -0.013 | [3] -0.001 | [4] 0 | [5] 0.011 | [6] -0.01 | [7] 0.005 | [8] 0.077 | [9] 0.025 | [10] -0.029

OARD1 (UniProt Q9Y530)
inactive: [1] -0.013 | [2] 0.003 | [3] 0.003 | [4] 0.002 | [5] -0.01 | [6] -0.027 | [7] -0.046 | [8] 0.032 | [9] 0.035 | [10] 0.011

NAP1L5 (UniProt Q96NT1)
inactive: [1] -0.056 | [2] 0.018 | [3] -0.034 | [4] 0.034 | [5] -0.037 | [6] -0.036 | [7] -0.045 | [8] -0.13 | [9] -0.036 | [10] -0.009

NAA38 isoform 2 (UniProt Q9BRA0)
inactive: [1] 0.015 | [2] -0.012 | [3] -0.02 | [4] -0.015 | [5] -0.014 | [6] 0.052 | [7] -0.017 | [8] -0.028 | [9] 0.022 | [10] -0.029

NEK9 (UniProt Q8TD19)
inactive: [1] 0.005 | [2] 0.027 | [3] 0.055 | [4] 0 | [5] 0.01 | [6] 0.006 | [7] -0.01 | [8] 0.012 | [9] 0.009 | [10] 0.016

NDC1 (UniProt Q9BTX1)
inactive: [1] 0.009 | [2] -0.02 | [3] 0.007 | [4] -0.012 | [5] -0.013 | [6] -0.009 | [7] -0.031 | [8] 0.032 | [9] 0.007 | [10] 0.072

NPM3 (UniProt O75607)
inactive: [1] 0.038 | [2] 0.03 | [3] 0.029 | [4] -0.077 | [5] 0.018 | [6] 0.048 | [7] -0.03 | [8] 0.069 | [9] 0.018 | [10] -0.037

OSBPL3 isoform 2 (UniProt Q9H4L5)
Chain of UniProt Q9H4L5 (Q9H4L5 whole entry, looked up): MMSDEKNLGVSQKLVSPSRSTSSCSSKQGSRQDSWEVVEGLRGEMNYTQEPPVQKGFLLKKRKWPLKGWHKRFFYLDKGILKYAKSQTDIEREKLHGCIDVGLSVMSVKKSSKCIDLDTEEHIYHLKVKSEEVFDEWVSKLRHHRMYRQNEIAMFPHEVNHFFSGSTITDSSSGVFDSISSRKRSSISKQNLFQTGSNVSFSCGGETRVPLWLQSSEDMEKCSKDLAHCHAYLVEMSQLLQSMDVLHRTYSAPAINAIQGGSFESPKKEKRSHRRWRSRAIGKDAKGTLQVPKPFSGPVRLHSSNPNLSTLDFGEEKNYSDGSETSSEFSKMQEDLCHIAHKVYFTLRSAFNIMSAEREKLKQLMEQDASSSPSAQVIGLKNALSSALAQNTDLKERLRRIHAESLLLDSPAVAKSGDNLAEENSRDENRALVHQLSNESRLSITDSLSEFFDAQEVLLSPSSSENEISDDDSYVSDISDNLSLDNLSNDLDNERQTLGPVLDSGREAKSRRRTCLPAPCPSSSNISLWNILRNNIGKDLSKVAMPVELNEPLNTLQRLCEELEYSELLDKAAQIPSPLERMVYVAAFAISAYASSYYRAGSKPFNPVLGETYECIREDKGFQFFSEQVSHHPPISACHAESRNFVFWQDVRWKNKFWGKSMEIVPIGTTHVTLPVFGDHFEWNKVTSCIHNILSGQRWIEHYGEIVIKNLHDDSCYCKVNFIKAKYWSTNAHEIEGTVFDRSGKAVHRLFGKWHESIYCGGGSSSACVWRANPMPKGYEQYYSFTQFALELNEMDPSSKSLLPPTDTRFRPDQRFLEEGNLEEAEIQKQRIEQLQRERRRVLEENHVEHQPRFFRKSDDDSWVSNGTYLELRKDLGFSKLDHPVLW
inactive: [1] 0.031 | [2] -0.007 | [3] 0.019 | [4] 0.004 | [5] -0.033 | [6] 0.018 | [7] 0.02 | [8] 0.015 | [9] 0.057 | [10] -0.016

NPTN (UniProt Q9Y639)
Chain of UniProt Q9Y639 (Q9Y639 whole entry, looked up): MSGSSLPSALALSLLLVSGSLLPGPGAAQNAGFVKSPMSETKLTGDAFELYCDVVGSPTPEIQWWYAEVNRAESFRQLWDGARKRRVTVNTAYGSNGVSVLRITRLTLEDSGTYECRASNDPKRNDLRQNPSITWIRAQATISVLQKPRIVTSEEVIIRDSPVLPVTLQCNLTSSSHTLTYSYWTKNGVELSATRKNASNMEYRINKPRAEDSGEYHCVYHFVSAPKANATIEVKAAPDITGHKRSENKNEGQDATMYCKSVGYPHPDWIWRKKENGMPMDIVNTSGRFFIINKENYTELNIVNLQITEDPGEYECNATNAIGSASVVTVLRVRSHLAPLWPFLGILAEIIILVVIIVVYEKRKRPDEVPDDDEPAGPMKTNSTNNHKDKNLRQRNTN
inactive: [1] 0.069 | [2] 0.026 | [3] 0.042 | [4] -0.009 | [5] 0.007 | [6] -0.02 | [7] -0.015 | [8] 0.038 | [9] 0.004 | [10] -0.046

ORC2 (UniProt Q13416)
inactive: [1] 0.012 | [2] -0.011 | [3] 0.044 | [4] 0.032 | [5] -0.014 | [6] 0.016 | [7] -0.089 | [8] -0.005 | [9] -0.014 | [10] 0.021

NAA30 (UniProt Q147X3)
inactive: [1] 0.013 | [2] -0.017 | [3] 0.057 | [4] -0.037 | [5] -0.018 | [6] 0.084 | [7] -0.024 | [8] -0.045 | [9] 0.004 | [10] 0.046

MYD88 isoform 6 (UniProt Q99836)
Chain of UniProt Q99836 (Q99836 whole entry, looked up): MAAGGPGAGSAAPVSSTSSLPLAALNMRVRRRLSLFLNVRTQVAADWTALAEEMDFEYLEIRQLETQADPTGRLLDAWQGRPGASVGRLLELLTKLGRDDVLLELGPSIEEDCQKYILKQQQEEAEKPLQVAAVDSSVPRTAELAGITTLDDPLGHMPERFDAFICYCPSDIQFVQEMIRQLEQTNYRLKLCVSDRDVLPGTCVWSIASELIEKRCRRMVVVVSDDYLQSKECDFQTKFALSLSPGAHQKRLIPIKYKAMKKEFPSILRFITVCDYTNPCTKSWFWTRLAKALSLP
inactive: [1] 0.044 | [2] 0.003 | [3] 0.022 | [4] 0.005 | [5] 0.024 | [6] 0.002 | [7] -0.028 | [8] -0.009 | [9] -0.024 | [10] -0.029

NT5DC2 isoform 2 (UniProt Q9H857)
inactive: [1] 0 | [2] -0.066 | [3] -0.015 | [4] -0.026 | [5] 0 | [6] -0.002 | [7] -0.015 | [8] 0.008 | [9] 0.04 | [10] -0.025

OPA1 isoform 2 (UniProt O60313)
inactive: [1] -0.001 | [2] 0.006 | [3] -0.004 | [4] -0.036 | [5] -0.035 | [6] 0.031 | [7] 0.026 | [8] 0.024 | [9] 0.046 | [10] 0.02

NCOR2 (UniProt C9J0Q5)
inactive: [1] -0.002 | [2] -0.001 | [3] -0.026 | [4] -0.056 | [5] -0.034 | [6] 0.046 | [7] 0.022 | [8] -0.064 | [9] -0.014 | [10] -0.04

NONO (UniProt Q15233)
Chain of UniProt Q15233 (Q15233 whole entry, looked up): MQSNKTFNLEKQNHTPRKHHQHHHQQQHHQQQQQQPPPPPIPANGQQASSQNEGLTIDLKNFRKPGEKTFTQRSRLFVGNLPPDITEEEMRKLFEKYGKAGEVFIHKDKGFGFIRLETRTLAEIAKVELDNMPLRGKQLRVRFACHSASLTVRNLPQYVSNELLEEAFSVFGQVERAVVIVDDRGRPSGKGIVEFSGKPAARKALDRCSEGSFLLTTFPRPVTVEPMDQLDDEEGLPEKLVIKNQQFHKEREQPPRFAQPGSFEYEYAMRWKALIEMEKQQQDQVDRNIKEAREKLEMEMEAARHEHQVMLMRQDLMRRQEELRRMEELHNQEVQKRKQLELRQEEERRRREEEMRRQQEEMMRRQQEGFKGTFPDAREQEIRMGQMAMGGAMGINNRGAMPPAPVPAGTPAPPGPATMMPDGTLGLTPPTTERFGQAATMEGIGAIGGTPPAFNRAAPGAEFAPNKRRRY
inactive: [1] -0.013 | [2] 0.006 | [3] 0.008 | [4] -0.002 | [5] 0.006 | [6] -0.006 | [7] -0.006 | [8] -0.016 | [9] 0.015 | [10] 0.014

NFIC (UniProt P08651)
inactive: [1] -0.019 | [2] 0.014 | [3] 0.009 | [4] -0.058 | [5] 0.235 | [6] -0.038 | [7] -0.044 | [8] 0.049 | [9] 0.04 | [10] -0.082

NSUN2 (UniProt Q08J23)
inactive: [1] 0.014 | [2] 0.011 | [3] 0.023 | [4] 0.015 | [5] 0.006 | [6] 0.008 | [7] 0.006 | [8] -0.035 | [9] 0.033 | [10] 0.017
